Assay results reported in PubChem BioAssay (NCATS).
Where “and” joins values, the source holds several entries; their conditions need not be identical. Equal values may be shown once. Inconclusive results are not listed. A call without a number means that no potency is given here. Where a structure was tested more than once in an assay, its records may differ in their call. A number with no mark means an inactive call. Calls of active or inactive are those of the source. Calls follow the shape of the dose curve; as a rule, active = well fitted curve in the direction sought with a large enough effect; inconclusive = small, poorly fitted or top-dose-only effect, or another doubt; inactive = no such curve, though single readings can be large; an effect the other way counts as inactive or inconclusive.

Columns and labels:
[1] = test system: CRL-7250; test: Cytotoxic Profiling of Annotated Libraries Using Quantitative High-Throughput Screening (AID 1296008); details: Five cell lines viability, CellTiter-Glo ATP luminescence, 48-72 h; max response: stronger effect = lower value; also: nearly all actives have a fitted effect of over 60% in size; also: potency is read from the fitted curve at half-maximal effect
Procedure, shortened: (§1)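 Cells exposed to compounds for 48 or 72 hr at 37 degrees Celsius. Viability read as ATP-coupled luminescence with CellTiter-Glo after 10 min at room temperature.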

[2] = test system: HEK293; test: as above; details: Five cell lines viability, CellTiter-Glo ATP luminescence, 48-72 h; max response: stronger effect = lower value
Procedure, shortened: as §1

[3] = test system: HaCat; test: as above; details: Five cell lines viability, CellTiter-Glo ATP luminescence, 48-72 h; max response: stronger effect = lower value
Procedure, shortened: as §1

[4] = test system: KB-3-1; test: as above; details: Five cell lines viability, CellTiter-Glo ATP luminescence, 48-72 h; max response: stronger effect = lower value
Procedure, shortened: as §1

[5] = test system: NIH3T3; test: as above; details: Five cell lines viability, CellTiter-Glo ATP luminescence, 48-72 h; max response: stronger effect = lower value
Procedure, shortened: as §1

[6] = test system: HACAT; test: qHTS assay to identify novel small-molecules to repurpose for Merkel cell carcinoma treatment (AID 1296009); details: MCC and control cell lines, CellTiter-Glo viability, 72 h; at 44.8 µM (top of the series) unless noted; also: nearly all actives have a fitted effect of over 60% in size
Procedure, shortened: (§2)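 Cells were treated for 72 hr at 37 degree celsius with compounds in 8- or 11-point dose response. Viability was read by CellTiter-Glo luminescence, normalized to no-cell (cytotoxicity) and DMSO controls.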

[7] = test system: MCC-13; test: as above; details: MCC and control cell lines, CellTiter-Glo viability, 72 h; series mostly up to 46 µM
Procedure, shortened: as §2

[8] = test system: MKL-1; test: as above; details: MCC and control cell lines, CellTiter-Glo viability, 72 h; series mostly up to 46 µM
Procedure, shortened: as §2

[9] = test system: NIH3T3; test: as above; details: MCC and control cell lines, CellTiter-Glo viability, 72 h; at 44.8 µM (top of the series) unless noted
Procedure, shortened: as §2

[10] = test system: UISO; test: as above; details: MCC and control cell lines, CellTiter-Glo viability, 72 h; series mostly up to 46 µM
Procedure, shortened: as §2

[11] = test system: WaGa; test: as above; details: MCC and control cell lines, CellTiter-Glo viability, 72 h; series mostly up to 46 µM
Procedure, shortened: as §2

[12] = test system: C33A; test: Primary qHTS to identify gynecologic anti-cancer compounds using libraries of approved drugs and bioactive compounds (AID 1345084); details: Gynecologic cancer cell panel viability, ATPlite luminescence, 48 h; series mostly up to 57.5 µM; also: nearly all actives have a fitted effect of over 55% in size
Procedure, shortened: (§3)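 In this quantitative HTS, cell killing is estimated from loss of ATP-dependent luciferase light. Cells see five compound concentrations over a 48 h exposure.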

[13] = test system: CAOV3; test: as above; details: Gynecologic cancer cell panel viability, ATPlite luminescence, 48 h; series mostly up to 57.5 µM
Procedure, shortened: as §3

[14] = test system: TAB109; test: qHTS profiling for inhibitors of Plasmodium falciparum proliferation (AID 504749); also: nearly all actives have a fitted effect of over 60% in size; details: P. falciparum in erythrocytes, SYBR Green DNA, 72 h; series mostly up to 28.7 µM
Procedure, shortened: (§4)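 P. falciparum-infected erythrocytes (0.3% parasitemia, 2.5% hematocrit) incubated with compound 72 h at 37 C, 5% CO2. Parasite DNA detected by SYBR Green after lysis, overnight at room temperature; normalised to 0.29 uM artemisinin and DMSO.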

[15] = test system: TAB113; test: as above; details: P. falciparum in erythrocytes, SYBR Green DNA, 72 h; series mostly up to 28.7 µM
Procedure, shortened: as §4

[16] = test system: TAB165; test: as above; details: P. falciparum in erythrocytes, SYBR Green DNA, 72 h; series mostly up to 28.7 µM
Procedure, shortened: as §4

[17] = test system: W2; test: as above; details: P. falciparum in erythrocytes, SYBR Green DNA, 72 h; series mostly up to 28.7 µM
Procedure, shortened: as §4

[18] = test system: HEK293T; test: qHTS assay to identify novel small-molecules to repurpose for Merkel cell carcinoma treatment (AID 1296009); details: MCC and control cell lines, CellTiter-Glo viability, 72 h; at 44.8 µM (top of the series); also: nearly all actives have a fitted effect of over 60% in size
Procedure, shortened: as §2

[19] = test system: MCC-26; test: as above; details: MCC and control cell lines, CellTiter-Glo viability, 72 h; series mostly up to 46 µM
Procedure, shortened: as §2

[20] = test system: MKL-2; test: as above; details: MCC and control cell lines, CellTiter-Glo viability, 72 h; series mostly up to 46 µM
Procedure, shortened: as §2

## O=C(O)CCc1nc(-c2ccccc2)c(-c2ccccc2)o1
[1]
  max response: -11.7% and 0.986%
[2]
  max response: -15.1% and -1.16%
[3]
  max response: -18.5%
  outcome: inactive
[4]
  max response: -6.48%
  outcome: inactive
[5]
  max response: 3.82%
  outcome: inactive
[6]
  outcome: inactive
[7]
  Potency: inactive
[8]
  Potency: inactive
[9]
  outcome: inactive
[10]
  Potency: inactive
[11]
  Potency: inactive
[12]
  Potency: inactive
[13]
  Potency: inactive

## C[C@@H](O)[C@H]1C(=O)N2C(C(=O)O)=C(S[C@@H]3CN[C@H](C(=O)N(C)C)C3)[C@H](C)[C@H]12
[14]
  outcome: inactive
[15]
  Potency: inactive
[16]
  Potency: inactive
[17]
  Potency: inactive
[1]
  max response: 3.74%
  outcome: inactive
[2]
  outcome: inactive
[3]
  max response: -2.71%
  outcome: inactive
[4]
  max response: -4.18%
[5]
  max response: -2.02% and 0.837%
[6]
  outcome: inactive
[18]
  outcome: inactive
[7]
  Potency: inactive
[19]
  Potency: inactive
[8]
  Potency: inactive
[20]
  Potency: inactive
[10]
  Potency: inactive
[11]
  Potency: inactive
[12]
  Potency: inactive
[13]
  Potency: inactive

## O=C(O)c1ccccc1C(=O)Nc1ccc(-c2ccccc2)cc1
[1]
  max response: 4.68%
[2]
  max response: -10.6%
[3]
  outcome: inactive
[4]
  max response: 9.98%
  outcome: inactive
[5]
  outcome: inactive
[6]
  outcome: inactive
[7]
  Potency: inactive
[19]
  Potency: inactive
[8]
  Potency: inactive
[20]
  Potency: inactive
[9]
  outcome: inactive
[10]
  Potency: inactive
[11]
  Potency: inactive
[12]
  Potency: inactive

## CCOC(=O)C1=C(N)Oc2ccc(Br)cc2C1C(C#N)C(=O)OCC (stereo not drawn)
[1]
  max response: 2.39% and -0.818% and 2%
[2]
  max response: -11.5% and -3.28%
  outcome: inactive
[3]
  max response: -16.4%
  outcome: inactive
[4]
  max response: -1.43%
  outcome: inactive
[5]
  max response: 0.0498% and 4.88%
  outcome: inactive
[6]
  outcome: inactive
[18]
  outcome: inactive
[7]
  Potency: inactive
[19]
  Potency: inactive
[8]
  Potency: inactive
[20]
  Potency: inactive
[9]
  outcome: inactive
[10]
  Potency: inactive
[11]
  Potency: inactive
[12]
  Potency: inactive
[13]
  Potency: inactive

## O=C(O)c1cc(-c2ccccc2)nc2ccccc12
[14]
  outcome: inactive
[15]
  Potency: inactive
[16]
  Potency: inactive
[17]
  Potency: inactive
[1]
  max response: -0.325% and 3.3% and 1.79%
[2]
  max response: -6.89%
  outcome: inactive
[3]
  max response: -15.6%
  outcome: inactive
[4]
  max response: -3.95% and -19% and 4.62%
[5]
  max response: 0.25% and -0.385%
  outcome: inactive
[6]
  outcome: inactive
[18]
  outcome: inactive
[7]
  Potency: inactive
[19]
  Potency: inactive
[8]
  Potency: inactive
[20]
  Potency: inactive
[9]
  outcome: inactive
[10]
  Potency: inactive
[11]
  Potency: inactive
[12]
  Potency: inactive
[13]
  Potency: inactive

## COc1ccc(C2CC(c3ccccc3)=NN2c2ccc(S(N)(=O)=O)cc2)cc1 (stereo not drawn)
[1]
  Potency: 10.5 µM (active)
  max response: -2.01%
[3]
  max response: 3.54% and 1.7%
[4]
  max response: -15.8%
[5]
  max response: -14.6% and -17.5%
[7]
  Potency: inactive
[19]
  Potency: inactive
[8]
  Potency: inactive
[20]
  Potency: inactive
[11]
  Potency: inactive
[12]
  Potency: inactive
[13]
  Potency: inactive

## COc1ccccc1N1CCN(CCCNc2cc(=O)n(C)c(=O)n2C)CC1
[14]
  outcome: inactive
[15]
  Potency: inactive
[16]
  Potency: inactive
[17]
  Potency: inactive
[1]
  max response: -0.41%
  outcome: inactive
[2]
  outcome: inactive
[3]
  outcome: inactive
[4]
  max response: 10% and -5.34% and -7.87%
[5]
  outcome: inactive
[6]
  outcome: inactive
[18]
  outcome: inactive
[7]
  Potency: inactive
[19]
  Potency: inactive
[8]
  Potency: inactive
[20]
  Potency: inactive
[9]
  outcome: inactive
[10]
  Potency: inactive
[11]
  Potency: inactive
[12]
  Potency: inactive
[13]
  Potency: inactive

## CC(C)[C@H](CO)Nc1nc(Nc2ccc(C(=O)O)c(Cl)c2)c2ncn(C(C)C)c2n1
[1]
  outcome: inactive
[2]
  max response: 1.29%
[3]
  max response: 4.58%
  outcome: inactive
[4]
  outcome: inactive
[5]
  max response: -1.87%
  outcome: inactive
[6]
  outcome: inactive
[7]
  Potency: inactive
[9]
  outcome: inactive [at 17.4 µM]
[12]
  Potency: inactive
[13]
  Potency: inactive

## Cc1ccc(Nc2cc(-c3cccc(N4C(=O)c5ccccc5C4=O)c3)ncn2)cc1NS(C)(=O)=O
[1]
  outcome: inactive
[2]
  max response: -21.5%
[3]
  outcome: inactive
[4]
  max response: 6.32%
  outcome: inactive
[5]
  max response: -7.13%
  outcome: inactive
[6]
  outcome: inactive
[7]
  Potency: inactive
[8]
  Potency: inactive
[20]
  Potency: inactive
[9]
  outcome: inactive
[10]
  Potency: inactive
[11]
  Potency: inactive
[12]
  Potency: inactive
[13]
  Potency: inactive

## CS(=O)c1ccc(-c2nc(-c3ccc(F)cc3)c(-c3ccncc3)[nH]2)cc1 (stereo not drawn)
[1]
  Potency: 19.1 µM (active)
  outcome: inactive
[2]
  Potency: 8.55 µM (active)
  outcome: inactive
[3]
  max response: 2.48%
[4]
  outcome: inactive
[5]
  max response: 3.16% and 3.83%
[18]
  outcome: inactive
[7]
  Potency: inactive
[19]
  Potency: inactive
[8]
  Potency: inactive
[20]
  Potency: inactive
[10]
  Potency: inactive
[12]
  Potency: inactive
[13]
  Potency: inactive

## Cc1cnc(C(=O)O)c[n+]1[O-]
[14]
  outcome: inactive
[15]
  Potency: inactive
[16]
  Potency: inactive
[17]
  Potency: inactive
[1]
  max response: 4.3%
[2]
  outcome: inactive
[3]
  outcome: inactive
[4]
  max response: 1.54% and 2.87% and -1.62%
  outcome: inactive
[5]
  max response: -3.95%
[6]
  outcome: inactive
[18]
  outcome: inactive
[7]
  Potency: inactive
[19]
  Potency: inactive
[8]
  Potency: inactive
[10]
  Potency: inactive
[11]
  Potency: inactive
